Several values for one entry are separate records, joined by “and”; a condition that tells them apart may be missing. Equal values may be shown once. In all, about 5,500 compounds went through this assay and about 2,000 (36%) were called active. Roughly 18% stayed inconclusive and do not appear here. No stated cut-off is given here; in the data, active means normalized growth mostly below about 0.91 (no sharp cut-off); inconclusive means no clear call, values can overlap the other calls; inactive means mostly above about 0.92. The list shows a part of the results. More than one record can exist for a structure, and the calls need not agree.
Test: chemical genetic growth profiling, strain panel (AID 1159580);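 further: tested at 20 µM; growth read once vehicle control cultures reached saturation at 30 °C; 1 = growth at the plate median or of vehicle wells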
Conditions: growth OD

Measured: normalized growth

O=c1c2ccccc2[se]n1-c1ccccc1
0.116 (active) and 0.922 (inactive): S. cerevisiae deletion strains, locus YMR307W, strain GAS1, stronger effect = lower value
0.0501 (active) and 0.992 (inactive): S. cerevisiae deletion strains, locus YPL241C, strain CIN2, stronger effect = lower value
0.0495 (active) and 0.989 (inactive): S. cerevisiae deletion strains, locus YNL322C, strain KRE1, stronger effect = lower value
inactive: S. cerevisiae deletion strains, locus YLR058C, strain SHM2, stronger effect = lower value 0.955 | S. cerevisiae deletion strains, locus YNL175C, strain NOP13, stronger effect = lower value 0.998 | S. cerevisiae deletion strains, locus YNL183C, strain NPR1, stronger effect = lower value 0.841 | S. cerevisiae deletion strains, locus YNL197C, strain WHI3, stronger effect = lower value 0.924 | S. cerevisiae deletion strains, locus YOL012C, strain htz1 0.238 | S. cerevisiae deletion strains, locus YOL147C, strain pex11, stronger effect = lower value 1.01 | S. cerevisiae deletion strains, locus YOR144C, strain elg1, stronger effect = lower value 1.01 | S. cerevisiae deletion strains, locus YOR290C, strain snf2, stronger effect = lower value 0.888
active: S. cerevisiae deletion strains, locus YJR075W, strain HOC1, stronger effect = lower value 0.0678 | S. cerevisiae deletion strains, locus YKL068W, stronger effect = lower value 0.0623 | S. cerevisiae deletion strains, locus YKL085W, strain MDH1 (second series), stronger effect = lower value 0.0549 | S. cerevisiae deletion strains, locus YKL085W, strain MDH1, stronger effect = lower value 0.0549 | S. cerevisiae deletion strains, locus YKL160W, strain elf1, stronger effect = lower value 0.0672 | S. cerevisiae deletion strains, locus YKL190W, strain CNB1, stronger effect = lower value 0.0495 | S. cerevisiae deletion strains, locus YKR001C, strain vps1, stronger effect = lower value 0.064 | S. cerevisiae deletion strains, locus YKR026C, strain gcn3, stronger effect = lower value 0.0615 | S. cerevisiae deletion strains, locus YKR091W, strain srl3, stronger effect = lower value 0.0622 | S. cerevisiae deletion strains, locus YLL001W, strain dnm1, stronger effect = lower value 0.0729 | S. cerevisiae deletion strains, locus YLL026W, stronger effect = lower value 0.0595 | S. cerevisiae deletion strains, locus YLL041C, strain sdh2, stronger effect = lower value 0.0595 | S. cerevisiae deletion strains, locus YLR027C, strain aat2, stronger effect = lower value 0.0567 | S. cerevisiae deletion strains, locus YLR039C, strain RIC1, stronger effect = lower value 0.0906 | S. cerevisiae deletion strains, locus YLR102C, strain apc9, stronger effect = lower value 0.0627 | S. cerevisiae deletion strains, locus YLR113W, strain HOG1, stronger effect = lower value 0.138 | S. cerevisiae deletion strains, locus YLR221C, strain rsa3, stronger effect = lower value 0.061 | S. cerevisiae deletion strains, locus YLR258W, strain gsy2, stronger effect = lower value 0.0609 | S. cerevisiae deletion strains, locus YLR262C, strain YPT6 (second series), stronger effect = lower value 0.0795 | S. cerevisiae deletion strains, locus YLR262C, strain YPT6, stronger effect = lower value 0.0981 | S. cerevisiae deletion strains, locus YLR268W, strain sec22, stronger effect = lower value 0.0733 | S. cerevisiae deletion strains, locus YLR320W, strain mms22, stronger effect = lower value 0.0819 | S. cerevisiae deletion strains, locus YLR330W, strain CHS5, stronger effect = lower value 0.0552 | S. cerevisiae deletion strains, locus YLR342W, strain FKS1 (second series), stronger effect = lower value 0.0785 | S. cerevisiae deletion strains, locus YLR342W, strain FKS1, stronger effect = lower value 0.0773 | S. cerevisiae deletion strains, locus YLR357W, strain rsc2, stronger effect = lower value 0.117 | S. cerevisiae deletion strains, locus YLR370C, strain arc18, stronger effect = lower value 0.0623 | S. cerevisiae deletion strains, locus YLR371W, strain rom2, stronger effect = lower value 0.0624 | S. cerevisiae deletion strains, locus YLR384C, strain iki3, stronger effect = lower value 0.554 | S. cerevisiae deletion strains, locus YLR418C, strain cdc73, stronger effect = lower value 0.0967 | S. cerevisiae deletion strains, locus YML016C, strain PPZ1, stronger effect = lower value 0.0497 | S. cerevisiae deletion strains, locus YML032C, strain rad52, stronger effect = lower value 0.832 | S. cerevisiae deletion strains, locus YML120C, strain ndi1, stronger effect = lower value 0.724 | S. cerevisiae deletion strains, locus YML124C, strain tub3, stronger effect = lower value 0.0602 | S. cerevisiae deletion strains, locus YMR058W, strain fet3, stronger effect = lower value 0.062 | S. cerevisiae deletion strains, locus YMR078C, strain ctf18, stronger effect = lower value 0.0748 | S. cerevisiae deletion strains, locus YMR125W, strain sto1, stronger effect = lower value 0.0783 | S. cerevisiae deletion strains, locus YMR129W, stronger effect = lower value 0.0579 | S. cerevisiae deletion strains, locus YMR205C, strain PFK2, stronger effect = lower value 0.134 | S. cerevisiae deletion strains, locus YMR223W, strain ubp8, stronger effect = lower value 0.0699 | S. cerevisiae deletion strains, locus YMR231W, strain pep5, stronger effect = lower value 0.0661 | S. cerevisiae deletion strains, locus YMR263W, strain SAP30, stronger effect = lower value 0.065 | S. cerevisiae deletion strains, locus YNL067W, strain RPL9B, stronger effect = lower value 0.0566 | S. cerevisiae deletion strains, locus YNL071W, strain lat1, stronger effect = lower value 0.0612 | S. cerevisiae deletion strains, locus YNL128W, strain TEP1, stronger effect = lower value 0.0628 | S. cerevisiae deletion strains, locus YNL153C, strain GIM3, stronger effect = lower value 0.0713 and 0.0822 | S. cerevisiae deletion strains, locus YNL209W, strain ssb2, stronger effect = lower value 0.0633 | S. cerevisiae deletion strains, locus YNL224C, strain SQS1, stronger effect = lower value 0.826 | S. cerevisiae deletion strains, locus YNL233W, strain BNI4, stronger effect = lower value 0.0552 | S. cerevisiae deletion strains, locus YNL248C, strain rpa49, stronger effect = lower value 0.0871 | S. cerevisiae deletion strains, locus YNL250W, strain rad50, stronger effect = lower value 0.101 | S. cerevisiae deletion strains, locus YNL271C, strain bni1, stronger effect = lower value 0.0626 | S. cerevisiae deletion strains, locus YNL298W, strain CLA4, stronger effect = lower value 0.0625 | S. cerevisiae deletion strains, locus YNL307C, strain MCK1, stronger effect = lower value 0.0743 | S. cerevisiae deletion strains, locus YNL322C, strain KRE1 (second series), stronger effect = lower value 0.299 | S. cerevisiae deletion strains, locus YNR049C, strain mso1, stronger effect = lower value 0.0582 | S. cerevisiae deletion strains, locus YNR052C, strain pop2, stronger effect = lower value 0.851 | S. cerevisiae deletion strains, locus YOL006C, strain TOP1, stronger effect = lower value 0.102 | S. cerevisiae deletion strains, locus YOR001W, strain rrp6, stronger effect = lower value 0.459 | S. cerevisiae deletion strains, locus YOR061W, strain CKA2, stronger effect = lower value 0.0469 | S. cerevisiae deletion strains, locus YOR069W, strain VPS5, stronger effect = lower value 0.0489 | S. cerevisiae deletion strains, locus YOR070C, strain gyp1, stronger effect = lower value 0.0603 | S. cerevisiae deletion strains, locus YOR080W, strain dia2, stronger effect = lower value 0.803 | S. cerevisiae deletion strains, locus YOR083W, strain WHI5 (second series), stronger effect = lower value 0.0766 | S. cerevisiae deletion strains, locus YOR083W, strain WHI5, stronger effect = lower value 0.0645 | S. cerevisiae deletion strains, locus YOR106W, strain vam3, stronger effect = lower value 0.0667 | S. cerevisiae deletion strains, locus YOR136W, strain idh2, stronger effect = lower value 0.0722 | S. cerevisiae deletion strains, locus YOR184W, strain ser1, stronger effect = lower value 0.0757 | S. cerevisiae deletion strains, locus YOR231W, strain MKK1, stronger effect = lower value 0.118 | S. cerevisiae deletion strains, locus YOR265W, strain rbl2, stronger effect = lower value 0.0602 | S. cerevisiae deletion strains, locus YOR270C, strain vph1, stronger effect = lower value 0.103 | S. cerevisiae deletion strains, locus YOR316C, strain cot1, stronger effect = lower value 0.063 | S. cerevisiae deletion strains, locus YPL051W, strain arl3, stronger effect = lower value 0.0663 | S. cerevisiae deletion strains, locus YPL055C, strain LGE1, stronger effect = lower value 0.0731 | S. cerevisiae deletion strains, locus YPL078C, strain atp4, stronger effect = lower value 0.707 | S. cerevisiae deletion strains, locus YPL106C, strain sse1, stronger effect = lower value 0.105 | S. cerevisiae deletion strains, locus YPL240C, strain hsp82, stronger effect = lower value 0.0588 | S. cerevisiae deletion strains, locus YPL256C, strain CLN2, stronger effect = lower value 0.113 | S. cerevisiae deletion strains, locus YPR119W, strain clb2, stronger effect = lower value 0.0638 | S. cerevisiae deletion strains, locus YPR141C, strain kar3, stronger effect = lower value 0.0669 | S. cerevisiae deletion strains, locus YPR163C, strain tif3, stronger effect = lower value 0.0717 | S. cerevisiae deletion strains, locus YPR167C, strain met16, stronger effect = lower value 0.0625 | S. cerevisiae deletion strains, strain wtn01, stronger effect = lower value 0.0617 | S. cerevisiae strains, strain wild type, stronger effect = lower value 0.0481

From PubChem BioAssay AID1159580 (chemical genetic matrix, 2015)
